Reference: PubChem BioAssay (NCATS)
Activity calls are given as the source filed them. Calls come from the whole dose curve; as a rule, active = well fitted activation curve with a large enough effect; inconclusive = small, poorly fitted or top-dose-only effect; inactive = no such curve, though single readings can be large or run the other way.

Molecular target: Cytochrome P450 3A4 (Homo sapiens) (UniProt P08684)
Assay: qHTS Assay for Activators of Cytochrome P450 3A4 (AID 885); note: nearly all actives have a fitted effect of over 65% in size
Details: recombinant CYP3A4, Luciferin-PPXE luminescence, 60 min; series mostly up to 57.1 µM
Method: NIH Molecular Libraries Screening Centers Network [MLSCN]
NIH Chemical Genomics Center [NCGC]
The P450 gene superfamily is involved in the metabolism and clearance of xenobiotics. This assay used human CYP3A4 to measure the dealkylation of luciferin-6' phenylpiperazinylyl (Luciferin-PPXE; […]) to luciferin. The luciferin is then measured by luminescence after the addition of a luciferase detection reagent. Luciferin-PPXE concentration in the assay was equal to its KM for CYP3A4. Inhibitors and some substrates limit the production of luciferin, and decrease measured luminescence; activators increase the production of luciferin and luminescence.
NCGC Assay Protocol Summary:
Two uL of enzyme and substrate mix (final concentrations: 20nM CYP3A4, 25uM Luciferin-PPXE, 200mM KPO4) were dispensed into a white, solid bottom 1536-well microtiter plate. 23nL of compound was transferred by a pin tool. The plate was incubated at RT for 10 min. Two uL of an NADPH regeneration solution (Promega supplied reagent) was dispensed and the reaction was allowed to continue for 60 min at RT. Then the reaction was stopped by reconstituted luciferin detection buffer. After another 20 min of incubation the plate was read on the ViewLux (Perkin Elmer) at 60 sec exposure and 2x2 binning. This protocol was carried out with Promega-Glo reagents and further information can be found at http://www.promega.com/tbs/tb325/tb325.pdf. Data were normalized to the to AC100 inhibition (57 uM ketoconazole).
Keywords: P450, CYP2D6, Luciferase, MLSMR, MLSCN, NIH Roadmap, qHTS, NCGC

Sequence of Cytochrome P450 3A4 (Homo sapiens) (P08684 whole entry, looked up): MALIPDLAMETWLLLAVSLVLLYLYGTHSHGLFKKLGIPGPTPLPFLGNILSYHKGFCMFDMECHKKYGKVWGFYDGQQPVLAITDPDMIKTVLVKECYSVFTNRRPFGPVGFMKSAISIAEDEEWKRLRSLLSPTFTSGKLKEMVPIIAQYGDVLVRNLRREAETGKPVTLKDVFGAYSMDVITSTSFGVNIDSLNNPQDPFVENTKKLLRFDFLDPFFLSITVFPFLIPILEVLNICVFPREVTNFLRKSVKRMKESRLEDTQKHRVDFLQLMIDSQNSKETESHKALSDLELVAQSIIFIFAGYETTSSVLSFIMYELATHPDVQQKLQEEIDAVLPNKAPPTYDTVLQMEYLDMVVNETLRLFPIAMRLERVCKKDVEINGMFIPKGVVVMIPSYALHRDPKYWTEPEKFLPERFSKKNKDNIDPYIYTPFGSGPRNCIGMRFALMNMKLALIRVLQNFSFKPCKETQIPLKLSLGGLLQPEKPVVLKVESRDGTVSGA

| Compound | outcome | activity change, positive = activation |
| --- | --- | --- |
| COc1cccc(Cn2c(=O)cnc3cnc(N(C)C)nc32)c1 | inactive | – |
| CN(C)c1ccc(-c2cncnc2NCCN2CCOCC2)cc1 | inactive | – |
| COCCn1c(=O)c(CCc2ccccc2)nc2cncnc21 | inactive | – |
| c1ccc(Nc2nc(-c3cccnc3)nc3ccccc23)cc1 | inactive | – |
| COc1cccc(Cn2c(=O)c(CCc3ccccc3)nc3cnc(N(C)C)nc32)c1 | inactive | – |
| COc1cc2c(cc1OC)C1C(=O)c3ccc4c(c3OC1CO2)C=CC(C)(C)O4 (stereo not given) | inactive | – |
| COc1cccc(-c2nc(N(C)C)c3ccccc3n2)c1 | inactive | – |
| FC(F)(F)c1ccccc1-c1nc(NCc2cccnc2)c2ccccc2n1 | inactive | – |
| c1ccc2c(NCCN3CCOCC3)nc(-c3ccoc3)nc2c1 | inactive | – |
| Cc1nc2cnc(OCc3ccccc3)nc2n(CCc2ccccc2)c1=O | inactive | – |
| CN1CCN(c2nc(-c3cccnc3)nc3ccccc23)CC1 | inactive | – |
| Cc1cccc(CNc2ncncc2-c2ccccc2C)c1 | inactive | – |
| Cc1nc2cnc(N3CCN(C)CC3)nc2n(CCc2ccccc2)c1=O | inactive | – |
| O=c1c(O)c(-c2ccccc2)oc2ccc3occc3c12 | inactive | – |
| COc1cccc(Cn2c(=O)cnc3cnc(Nc4cccc(OC)c4)nc32)c1 | inactive | – |
| COc1cccc(Nc2ncc3nc(-c4ccc(F)cc4)c(=O)n(CCC#N)c3n2)c1 | inactive | – |
| COc1ccccc1-c1nc(NC2CC2)c2ccccc2n1 | inactive | – |
| CCNc1ncc2nc(CCc3ccccc3)c(=O)n(Cc3cccc(OC)c3)c2n1 | inactive | – |
| O=c1cnc2cnc(Oc3ccccc3)nc2n1Cc1cccs1 | inactive | – |
| COc1ccc(CNc2ncncc2-c2ccccc2OC)c(OC)c1 | inactive | – |

| Compound | outcome | activity change, positive = activation |
| --- | --- | --- |
| O=C1c2ccccc2C(=O)C1c1ccc2ccccc2n1 | inactive | – |
| CN1CCN(c2ncc3nc(-c4cn(C)c5ccccc45)c(=O)n(CCC#N)c3n2)CC1 | inactive | – |
| COc1cccc(Cn2c(=O)c(CCc3ccccc3)nc3cnc(N4CCN(C)CC4)nc32)c1 | inactive | – |
| CCOC(=O)C1(O)Oc2cc(OC)cc(OC)c2C(=O)C1c1ccccc1 (stereo not given) | inactive | – |
| COc1ccccc1CNc1cc(-c2cccnc2)ncn1 | inactive | – |
| COc1ccc(CNc2cc(-c3cccc(NS(C)(=O)=O)c3)ncn2)c(OC)c1 | inactive | – |
| COc1cc(/C=C/c2ccccc2)oc(=O)c1 | inactive | – |
| COc1ncc2nc(-c3cccs3)c(=O)n(CCC#N)c2n1 | inactive | – |
| COc1cccc(-c2cncnc2NCc2ccccc2OC)c1 | inactive | – |
| COCCn1c(=O)c(-c2ccc(F)cc2)nc2cnc(Oc3ccccc3)nc21 | inactive | – |
| CCNc1ncc2nc(-c3cccs3)c(=O)n(CCC#N)c2n1 | inactive | – |
| Cc1cnc(CNc2ncnc3ccc(-c4ccccc4Cl)cc23)cn1 | inactive | – |
| COCCn1c(=O)c(CCc2ccccc2)nc2cnc(N(C)C)nc21 | inactive | – |
| Clc1ccccc1NN(Cc1ccncc1)c1ccccc1Cl | – | -76.6% [at 11.4 µM] (inactive) |
| COc1ccc(Oc2ncc3nc(CCc4ccccc4)c(=O)n(CCC#N)c3n2)cc1 | inactive | – |
| N#Cc1cccc(-c2ccc3ncnc(NCc4cccs4)c3c2)c1 | inactive | – |
| COc1ccc(/C=C/C(=O)c2cccs2)c(OC)c1 | inactive | – |
| COc1cc2cc3c4c(cc(OC)c(OC)c4c2cc1OC)CCN3C | inactive | – |
| N#Cc1ccccc1-c1ccc2ncnc(NCc3cccnc3)c2c1 | inactive | – |
| COc1ccc(Oc2ncc3nc(-c4cccc(C#N)c4)c(=O)n(Cc4cccc(OC)c4)c3n2)cc1 | inactive | – |
